Bioassay records: PubChem, The Scripps Research Institute Molecular Screening Center
A selection: hits, their analogues and other compounds. The true share with any hit is near 4.1%.
DAX1 inh-1: DAX1 (NR0B1) inhibitors on StAR promoter, primary screen, cell-based, luminescence, SF-1 (NR5A1), full-length DAX-1; 370,000 tested, 1.1% active; inhibition, % at 6.8 µM; AID 652010, 2013; HEK293T StAR-luciferase reporter, SF-1/DAX-1 repression relief;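 active means inhibition above the mean over all tested compounds plus 3 SD, cut at about 3.6% in these data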;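 further: higher inhibition means more luminescence from relief of DAX-1 repression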
hgDAF-12 ag: H. glycines DAF-12 receptor agonists, primary screen, cell-based, luminescence, HEK293, GAL4 fusion, UAS-luciferase; 370,000 tested, 1.8% active; activation, % at 6.8 µM; HEK293 GAL4-hgDAF12 UAS-luciferase reporter, agonist luminescence; normalized to butyrate control;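 active means activation above a cutoff set at the mean of all screened compounds plus 3 SD, cut at about 10% in these data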
hcDAF-12 act: H. contortus DAF-12 nuclear receptor activators, primary screen, cell-based, luminescence, HEK293, lit1-tk-luc reporter. 370,000 tested, 1.4% active. AID 652067, 2013. HEK293 hcDAF-12 lit1-tk-luc reporter; 0% DMSO, 100% Δ7-dafachronic acid. activation, % at 6.8 µM;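 active means activation above the mean of all tested compounds plus 3 SD, cut at about 5.5% in these data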
ssDAF12 agonist: S. stercoralis DAF-12 nuclear receptor activators, primary screen, cell-based, luminescence, HEK293, GRIP1 co-expression, lit1-tk-luc; Nuclear hormone receptor DAF-12 (Strongyloides stercoralis); HEK293 ssDAF-12/GRIP1 lit1-tk-luc reporter; % of 3 µM dafachronic acid response; activation, % at 6.8 µM; 370,000 tested, 1% active;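 active means activation above the mean over all tested compounds plus 3 SD, cut at about 0.9% in these data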
DAX1 inh-2: DAX1 (NR0B1) inhibitors, primary screen, cell-based, HEK293, Gal4-DAX1, luciferase luminescence; HEK293 Gal4-DAX1 luciferase reporter; Nuclear receptor subfamily 0 group B member 1 (Homo sapiens), P51843; inhibition, % at 6.75 µM; 340,000 tested, 0.99% active;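 active means inhibition above the mean over all tested compounds plus 3 SD, cut at about 4.2% in these data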;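 further: inhibition shows as a rise in luminescence from relieved DAX1 repression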
hgDAF12 ag: H. glycines DAF-12 receptor agonists, confirmation, cell-based, luminescence, HEK293, GAL4-LBD fusion | shares compounds with hgDAF-12 ag | HEK293 GAL4-hgDAF12 luciferase reporter, agonist mode; percent of butyrate response | activation, % at 6.8 µM | 3,300 tested, 80% active;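 active means mean activation over triplicate wells above the hit cutoff derived from the earlier primary screen, cut at about 11% in these data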
LXRb DAF12 ctr: LXR agonists, Gal4 luciferase reporter, confirmation, counter-screen for hgDAF-12 agonist project, cell-based, luminescence, HEK293, H. glycines campaign; shares compounds with hgDAF-12 ag; 24 h; activation, % at 6.8 µM; 3,300 tested, under 10 active; AID 743051, 2013;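 active means mean activation of the triplicate above a set limit carried over from the primary screen, none filed active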
Target sequence (P55055 whole entry, looked up, the tested form may be a part): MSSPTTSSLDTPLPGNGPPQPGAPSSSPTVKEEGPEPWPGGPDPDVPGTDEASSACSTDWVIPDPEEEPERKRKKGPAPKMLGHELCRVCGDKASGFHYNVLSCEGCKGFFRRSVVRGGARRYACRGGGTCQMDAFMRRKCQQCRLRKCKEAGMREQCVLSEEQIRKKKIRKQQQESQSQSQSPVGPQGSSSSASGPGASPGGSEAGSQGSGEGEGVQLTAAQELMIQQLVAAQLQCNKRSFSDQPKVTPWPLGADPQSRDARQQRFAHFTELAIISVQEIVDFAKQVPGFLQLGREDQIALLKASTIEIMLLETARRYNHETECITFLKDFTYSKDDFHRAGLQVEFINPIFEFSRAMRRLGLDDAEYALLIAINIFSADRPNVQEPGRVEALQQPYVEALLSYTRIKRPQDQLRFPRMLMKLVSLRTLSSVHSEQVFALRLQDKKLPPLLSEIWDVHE
Hits are given with their value; – = inactive; · = no result given.

SMILES | DAX1 inh-1 | hgDAF-12 ag | hcDAF-12 act | ssDAF12 agonist | DAX1 inh-2 | hgDAF12 ag | LXRb DAF12 ctr
Cc1ccccc1N1CCN(C(=O)CN2C(=O)CC(C)(C)S(=O)(=O)c3ccccc32)CC1 | – | – | – | – | · | · | ·
N=c1oc2ccccc2cc1C(=O)NC1CCCCCC1 | – | 14 | – | – | – | 14 | –
CC(=O)c1ccc(NC(=O)c2ccc3snnc3c2)cc1 | – | 13.6 | – | – | – | 12.2 | –
Cc1ccc(N2Cc3ccccc3C2=S)cc1 | – | 20.8 | – | – | – | 19.8 | –
O=C(NC(=S)Nc1cccc2[nH]ncc12)c1ccccc1 | – | 22 | – | – | – | 16 | –
Cc1ccc(-c2nnc(CCC(=O)NCC3C4CC5CC(C4)CC3C5)o2)s1 (stereo unspecified) | – | 13.6 | – | – | – | – | –
CCN(CC(=O)Nc1c(F)cccc1F)C(=O)c1ccc2c(=O)n3c(nc2c1)CCC3 | – | 16 | – | – | – | – | –
CCn1ccc(C(=O)Nc2cccc(Cl)c2)n1 | – | 15 | – | – | – | – | –
O=C(Cc1ccc(F)cc1)N/N=C/c1ccc(-c2ccc(Cl)c(C(=O)O)c2)o1 | – | – | – | – | – | · | ·
COc1cc(/C=N/NC(=O)c2cccnc2)ccc1OS(=O)(=O)c1cc(C)ccc1C | – | – | – | – | – | · | ·
COc1cc2c(c(OC)c1OC)[C@@]1(c3ccccc3)CCCCC[C@H]1[C@@H]2NC(=O)C(F)(F)F | – | – | – | – | · | · | ·
C[C@H]1[C@@H](NC(=O)c2ccc(O)cc2)CC[C@@]23CCCN2C(=O)CCC[C@@H]13 | · | – | – | – | · | · | ·
C=C(C)CNC(=O)CCc1nnc(C2(c3ccc(Cl)cc3)CCC2)o1 | – | – | – | – | – | · | ·
COc1ccc(NC(=O)C2(C)CCN2Cc2ccc(OC)c3ccccc23)cc1OC (stereo unspecified) | – | – | – | – | · | · | ·
Cc1nnc(NC(=O)c2sc3ccccc3c2Cl)s1 | – | 16 | – | – | – | 11 | –
N#CCCCc1cn(-c2nc3ccccc3s2)nn1 | 4.0 | 14 | – | – | · | 13 | –
CCC1(C)Nc2ccccc2C(=O)N1O (stereo unspecified) | – | – | – | – | – | · | ·
N#C/C(=C\c1ccc(N2CCOCC2)cc1)c1ccccc1 | – | 21.3 | 6.1 | – | – | 17.2 | –
CS/C(N)=N/N=C/c1c(O)ccc2ccccc12 | – | 19 | – | 1.0 | – | 13 | –
CC(=O)Nc1nc(-c2cccs2)cs1 | – | – | – | – | – | · | ·
O=C(NC1CCCCN(Cc2cccc(C(F)(F)F)c2)C1=O)c1ccc(Cl)cc1 (stereo unspecified) | – | – | – | – | · | · | ·
CCCCCn1cc(CCC(=O)Nc2ccc(N(C)c3ccccn3)cc2)c2ccccc21 | – | – | – | – | · | · | ·
O=[N+]([O-])c1cccnc1NCCNc1ncc(C(F)(F)F)cc1Cl | – | 14.2 | – | – | – | 14.8 | –
CCOC(=O)C1(Cc2ccccc2Cl)CCN(C(=O)c2cnccn2)CC1 | – | 16 | – | – | – | 11 | –
Cc1ccc2nc(-c3ccc(NC(=O)COC(=O)c4ccco4)cc3)sc2c1 | 4.1 | 21 | – | – | – | 19 | –
SMILES | DAX1 inh-1 | hgDAF-12 ag | hcDAF-12 act | ssDAF12 agonist | DAX1 inh-2 | hgDAF12 ag | LXRb DAF12 ctr
CCOC(=O)[C@]12CCCC3=C1N(CCC3)C(=O)[C@@H](CC(=O)NCc1cccc3ccccc13)C2 | – | – | – | – | · | · | ·
COc1ccc(Nc2nc(N)nc(CSc3nccn3C)n2)cc1 | – | 21.2 | – | – | – | 12.6 | –
CCOC(=O)c1cnc(-c2ccccc2)nc1N | 4.5 | 14 | – | – | – | 16 | –
Cc1ccsc1/C=C1\Oc2cc(O)ccc2C1=O | 4.5 | 24.0 | – | – | – | – | –
Cc1cc(NS(=O)(=O)c2ccc(NC(=O)c3ccc(Br)o3)cc2)nc(C)n1 | – | – | – | – | – | · | ·
CCCCNC(=O)O[C@H]1CC[C@@]23CCCN2C(=O)CCC[C@H]3[C@H]1CCC | · | – | – | – | · | · | ·
Cc1cc(C)cc(Cn2cc(CN3CC(N4CCCCC4)CS3(=O)=O)nn2)c1 (stereo unspecified) | – | – | – | – | · | · | ·
O=C(Nc1ccc(Br)cn1)c1ccc2ccccc2c1 | – | 14.4 | – | 1.6 | – | 19.3 | –
Cc1cccnc1NC(=O)c1ccc2c(c1)OCCO2 | – | – | – | – | – | · | ·
COc1ccc(Nc2nc(N)nc(CSc3nnc(N)s3)n2)cc1 | – | – | – | – | – | · | ·
COc1ccc(N2C(=O)CCC2=O)c(OC)c1 | – | 13 | – | – | – | – | –
COc1ccccc1C(=O)Nc1ccc(NC(=O)C2CCCCC2)nc1 | – | – | – | – | – | · | ·
N#CC1CC(c2ccccc2)=NN1c1ccccc1[N+](=O)[O-] (stereo unspecified) | – | 15.9 | – | – | – | 12.6 | –
C=CCC12C[C@@]3(O[C@H](c4ccc(C(F)(F)F)cc4)N=C3C[C@H](c3ccc(OC)cc3)[C@H]1C)N(Cc1ccc3c(c1)OCO3)C2=O | – | – | – | – | · | · | ·
COC(=O)N/N=C(\CCC(=O)O)c1cccs1 | – | – | – | – | – | · | ·
COC(=O)[C@]1(C#N)CC(=O)N(CC(C)C)[C@@H]1c1ccccc1 | – | – | – | – | · | · | ·
CC(=O)c1ccc(NC(=S)NCCc2ccc(S(N)(=O)=O)cc2)cc1 | – | – | – | – | – | · | ·
COc1ccc(-c2cc(C(=O)c3c(N)n(C)c(=O)n(C)c3=O)c3ccccc3n2)cc1 | – | 14 | – | 1.7 | – | 10 | –
O=C(OC12CCCN(C1)/C(=C/c1ccccc1)C2)c1cccc(F)c1 (stereo unspecified) | – | – | – | – | · | · | ·
O=C(Cc1ccccc1F)Nc1ccc(SC(F)F)cc1 | – | 17 | – | – | – | 14 | –
CN(C)Cc1c(-c2ccc(Cl)cc2)nc2ccccn12 | – | 18.2 | – | – | 5.4 | – | –
CC(C)c1ccc(NC(=S)NC2CCCCCC2)cc1 | – | 16 | – | – | – | – | –
N#CCC[C@@H]1CC[C@]2(CCCN(C(=O)c3ccc4ccccc4n3)C2)O1 | – | – | – | – | · | · | ·
N#Cc1ccc(-c2nc3ccc(Cl)cn3c2Cc2cccc(F)c2)cc1 | – | – | – | – | · | · | ·
N#CC1=C(N)N=C(SCc2cccc3ccccc23)C(C(N)=O)C12CCCCC2 (stereo unspecified) | – | – | – | – | – | · | ·
